Screening results as filed in PubChem BioAssay.
CHX counter = affects cycloheximide protein synthesis inhibition readout, counter-screen; 300,000 compounds, 12% hits; cell reporter, cycloheximide protein synthesis inhibition counterscreen; max response, %; in the data active = max response mostly above about 13%, no sharp cut-off; inactive = mostly below about 14%; also: read at 38.3 µM for the half of the compounds with a filed dose; 0% is about no effect
NS1 inh = blocks influenza NS1 protein function; 270,000 compounds, 0.4% hits; Potency, µM (highest dose often 46.1 µM), inactives show at the top dose activity, positive = more growth; also: potency is read from the fitted curve at half-maximal effect; actives are rising curves; nearly all actives have a fitted effect of over 50% in size
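Growth recovery, yeast-based: influenza A NS1 expressed in S. cerevisiae causes slow growth, and suppressors are detected by OD600. The parent strain without NS1 is used as positive control.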
SARS PLpro yeast = inhibitors of SARS-CoV papain-like protease in yeast. S. cerevisiae expressing SARS-CoV PLpro, growth rescue. 330,000 compounds, 0.19% hits. Potency, µM (series often up to 32.9 µM), for the others: at the highest dose activity, positive = growth rescue, most hits filed as activators; also: potency is read from the fitted curve at half-maximal effect; 0% is about no effect; nearly all actives have a fitted effect of over 55% in size
Pf growth 96h = P. falciparum growth inhibition at 96 hours | P. falciparum luciferase reporter growth, 96 h | Potency, µM (titrated, usually from 28.7 µM), inactives show at the top dose activity change, negative = inhibition, actives largely listed as inhibitors | 320,000 compounds, 6.9% hits | AID 504834; active = well fitted inhibition curve with a large enough effect; inconclusive = small, poorly fitted or top-dose-only effect, or another doubt; inactive = no such curve, though single readings can be large or run the other way; also: potency is read from the fitted curve at half-maximal effect; % is scaled to controls: 0 for no effect and ±100 for the full control effect
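Cell-based qHTS: luciferase-tagged P. falciparum in erythrocytes (2% hematocrit, 0.05% parasitemia final) incubated with compounds for 96 hours, 37 C, 5% CO2; luciferase detection reagent then added and luminescence measured.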
Pf growth 48h = inhibits P. falciparum growth in the first generation, 48 h | Potency, µM (titrated, usually from 28.7 µM), for the others: at the top dose activity change, negative = inhibition, actives largely listed as inhibitors | P. falciparum luciferase growth in erythrocytes, 48 h | AID 504832 | 310,000 compounds, 5.9% hits; active = well fitted inhibition curve with a large enough effect; inconclusive = small, poorly fitted or top-dose-only effect, or another doubt; inactive = no such curve, though single readings can be large or run the other way; also: potency is read from the fitted curve at half-maximal effect; % is scaled to controls: 0 for no effect and ±100 for the full control effect
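Read-out is firefly luciferase luminescence from an integrated reporter in P. falciparum, so falling signal marks reduced parasite growth. Infected erythrocytes were at 2% hematocrit and 0.1% parasitemia (final) in Albumax-supplemented RPMI 1640.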
Shiga toxin inh = Shiga toxin inhibition; Vero cells, Shiga toxin protein synthesis inhibition reporter; inhibition, % at 38.7 µM; 290,000 compounds, 9.2% hits; in the data active = inhibition mostly above about 28%, no sharp cut-off; inactive = mostly below about 43%; also: 0% is about no effect
The depositor's hits bear a star; ? = inconclusive; . = not tested or not shown. This is a sample that favours compounds with a hit; in the whole collection about 21% have one here. Unless noted, calls follow the shape of the full dose curve.

SMILES	CHX counter	NS1 inh	SARS PLpro yeast	Pf growth 96h	Pf growth 48h	Shiga toxin inh
CC1CN(C(=O)CCS(=O)(=O)c2ccccc2)CC(C)O1 (stereo not drawn)	17	17%	-11%	25%	25%	26
COc1cccc(S(=O)(=O)Nc2ccc(C(=O)Nc3ccncc3)cc2)c1	-4	13%	6%	8.3µM*	-24%	9
CCC(O)C1CCN(Cc2cn(Cc3ccccc3)nc2-c2cc3ccccc3o2)CC1 (stereo not drawn)	-4	2%	0%	0%	5.2µM*	-9
O=C(N/N=C/c1ccc(Cl)cc1Cl)c1n[nH]c2c1CCCC2	21*	1%	-19%	81%	163%	67*
Cc1noc2ncnc(Sc3ccc(Cl)cc3)c12	11	-49%	.	-16%	-7%	-14
O=C(NNc1ncnc2c1cnn2-c1ccccc1)c1cccs1	13	.	3%	?	33%	13
O=C(Nc1cccnc1Cl)C1c2ccccc2Oc2ccccc21	19	4%	?	25%	50%	-7
Cc1ccn2c(C(=O)N/N=C/c3ccc(CNC(=O)C(=O)Nc4ccc(C)c(C)c4)o3)c(C)nc2c1	-2	7%	-1%	16%	6%	15
CCOc1ccc(-n2nc3c(Cl)nnc(C)c3c2C)cc1	-2	5%	-2%	0.52µM*	0.33µM*	-9
COc1ccc(S(=O)(=O)N2CCOCC2)cc1NC(=O)CN1CCCC1	-2	.	0%	43%	33%	18
CCn1c(SCC(=O)Nc2ccc3c(c2)OCCO3)nnc1-c1ccco1	2	-5%	-1%	-23%	-1%	6
CC(=O)Nc1nc2ccccc2n1Cc1ccccc1	-4	-2%	-3%	12µM*	?	-14
CC1CCC(NC(=O)CCC(=O)N2CC(C)Oc3ccccc32)CC1 (stereo not drawn)	15*	12%	4%	?	75%	21
COc1cccc(NC(=O)C(C)OC(=O)CCCNC(=O)c2ccc(Cl)cc2)c1 (stereo not drawn)	25*	7%	4%	52%	38%	100*
O=C(O)c1cc([N+](=O)[O-])ccc1NCc1cccnc1	1	3%	4%	-17%	18%	1
CC(=O)C1=C(c2cccc([N+](=O)[O-])c2)N(C(C)=O)n2c(C)nnc2S1	18*	.	-3%	?	?	12
O=C(CNc1cc(S(=O)(=O)N2CCOCC2)ccc1N1CCCC1)N1CCc2ccccc21	1	-1%	-1%	?	13µM*	-4
COc1ccc(CNc2nc3c(c(=O)n(Cc4ccc(F)cc4)c(=O)n3C)n2C)cc1	4	-107%	3%	-25%	9.3µM*	11
COc1ccc(S(=O)(=O)N2CCN(C(=O)CN3C(=O)NC(C)(c4ccc5ccccc5c4)C3=O)CC2)cc1 (stereo not drawn)	.	.	-11%	?	?	.
COCc1cc(Sc2ccc(Cl)cc2Cl)nc(-c2ccccc2)n1	-1	5%	-2%	?	12µM*	8
O=C(NCCc1ccc(F)cc1)c1cc(=O)c2ccccc2o1	25*	.	-2%	-27%	8%	30
O=C(Nc1ncccc1O)c1ccc(Cl)c(S(=O)(=O)N2CCCCCC2)c1	.	.	0%	?	-30%	.
CC(C)N(C(=O)CSc1nc2ccccc2n1Cc1ccccc1F)C(C)C	-2	-2%	20%	-22%	10µM*	-4
O=C(CSCc1ccc([N+](=O)[O-])cc1)NC1CC1	-4	19%	7%	13µM*	-3%	10
COc1ccc(NC(=O)c2ccc(COc3ccccc3)o2)c(OC)c1	3	-19%	-11%	8.3µM*	-8%	-5
SMILES	CHX counter	NS1 inh	SARS PLpro yeast	Pf growth 96h	Pf growth 48h	Shiga toxin inh
CCOC(=O)N1CCN(C(=O)c2cccn3c(=O)c4c5c(sc4nc23)CCCC5)CC1	-2	.	-1%	12%	-8%	16
O=c1[nH]c2ccc(S(=O)(=O)Nc3ccc(Cl)cc3)cc2[nH]1	1	-56%	-5%	?	10%	-7
Cc1cccc(CC2SC(N3CCN(c4ccccc4)CC3)=NC2=O)c1 (stereo not drawn)	-1	-17%	7%	?	-8%	-4
CCC(COC)NC(=O)CCc1nnc(Cc2cccc(C(F)(F)F)c2)o1 (stereo not drawn)	46*	3%	0%	-1%	14%	60*
Cc1cc(C)cc(N(CC(=O)N2CCn3c2nc2ccccc23)S(=O)(=O)c2c(C)noc2C)c1	-8	-39%	-4%	?	.	-5
CCCN(CCC)CCCNC(=S)Nc1ccc2nc(N3CCN(CC)CC3)cc(C)c2c1	-4	7%	2%	-27%	4.1µM*	1
O=C(CCCn1c(=S)[nH]c2ccsc2c1=O)Nc1ccc2c(c1)OCCO2	39*	.	1%	-10%	113%	98*
CCN(CCNC(=O)C1CCN(Cc2nc(-c3ccc(Cl)cc3)oc2C)CC1)c1ccccc1	2	-5%	-3%	46%	?	-5
COc1cc(C(=O)NC(=S)N(C)Cc2ccccc2)cc(OC)c1OC	0	8%	0%	?	-15%	-4
O=C(NC1CCN(S(=O)(=O)c2ccccc2F)CC1)c1ccco1	-3	-16%	0%	4%	16%	33
N#Cc1c(NC(=O)CSc2ncc(-c3ccccc3)n2CC2CCCO2)sc2c1CCCC2 (stereo not drawn)	-1	14%	1%	1%	?	-19
CCOCCn1cnc2sc(C(=O)NCC(=O)OCC)c(C)c2c1=O	23*	-4%	4%	3%	23%	32*
O=C(O)c1ccc(NC(=S)NC(=O)c2cncc(Br)c2)cc1	-4	9%	12%	0%	-11%	12
C/C(=N\NC(=O)Cn1nc(C)c([N+](=O)[O-])c1C)c1ccc(Cl)s1	3	5%	0%	-7%	1%	10
CCn1nc(NC(=O)c2ccco2)c2cc3cc(C)ccc3nc21	9.8*	-2%	-4%	7%	-11%	28
CCCOc1c(Br)cc(C(=O)OCC(=O)NC(=O)c2cccn2C)cc1OC	.	.	4%	-17%	-13%	.
Cc1ccc(-n2ncc3c2CCCC3NC(=O)CCN2CCCC2=O)cc1C (stereo not drawn)	-3	0%	1%	?	-9%	3
CCO[C@@H]1OC(C(=O)NCc2ccccc2)=C[C@H](c2cn(C(C)=O)c3ccccc23)[C@H]1CCCO	-2	5%	-1%	4.1µM*	5.2µM*	10
COc1cccc(C(c2nnnn2Cc2ccco2)N2CCN(c3cccc(C)c3C)CC2)c1OC (stereo not drawn)	17	13%	-8%	8%	9.3µM*	58*
CCN(CC)C(=O)CSc1nc2ncc(Cl)cc2[nH]1	10	3%	-5%	?	28%	9
CCC1SC(=NC(=O)c2ccc(Cl)c(Cl)c2)NC1=O (stereo not drawn)	20*	-71%	-18%	-19%	19%	43
